According to PubChem BioAssay AID1063 (University of Pittsburgh Molecular Library Screening Center, 2008):
In all, about 200,000 compounds went through this assay and about 18,000 (9%) were called active. Shown is part of a subset that was picked to be rich in actives. Unmarked numbers belong to inactive results. No stated cut-off is given here; in the data, active means inhibition above about 50%; inactive means the rest.

Assay: antileishmanial activity against promastigotes – primary screen (AID 1063);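 further: promastigotes grown with compound for 44 hours at 28 °C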
Details: Leishmania major promastigotes, resazurin fluorescence viability; at 10 µM; hits give high values

| SMILES | inhibition |
| --- | --- |
| CCOc1ccc(N2CC(C(=O)NCCN3C(=O)S/C(=C\c4cccnc4)C3=O)CC2=O)cc1 (stereo not drawn) | -4.79% |
| COc1cccc(CNC(=O)CCC2CCCN(C(=O)c3ccoc3C)C2)c1 (stereo not drawn) | -4.54% |
| Cc1ccc(N2C(=O)C3CC3C2=O)cc1 (stereo not drawn) | -5.37% |
| CC1=C/C(=N\S(=O)(=O)c2ccccc2)C(C(C)C)=CC1=O | -0.21% |
| Cc1ccc(Sc2ccncc2S(N)(=O)=O)cc1 | 84.9% (active) |
| NC(=O)c1ccccc1N(Cc1ccccc1)S(=O)(=O)c1ccccc1 | 2.81% |
| COc1cccc(-n2c(=O)c3c(C)c(C(=O)N(C)C)sc3n(CC(=O)NCCc3ccc(OC)c(OC)c3)c2=O)c1 | 2.17% |
| CCOc1ccc(-n2cnnn2)cc1S(=O)(=O)N1CCC(C)CC1C (stereo not drawn) | -5.29% |
| COc1ccccc1NC(=O)CSc1nc2sc(C)c(C)c2c(=O)n1Cc1ccco1 | 7.51% |
| Cc1ccc(Cc2nc(-c3cccc(C)c3)no2)cc1 | -3.66% |
| COCCOC(=O)C1=C(C)N=c2s/c(=C\c3cccs3)c(=O)n2C1c1cccs1 (stereo not drawn) | 7.92% |
| O=C(NCc1ccco1)C1(c2ccc(Cl)cc2)CCCC1 | 76.6% (active) |
| CCOc1ccc(C(=O)NC2CCN(CC(=O)NCc3cccs3)CC2)cc1 | -4.61% |
| CCCC(C)C(=O)NCc1ccncc1 (stereo not drawn) | -1.46% |
| CCOC(=O)C1CCN(C(=O)C2(NC(=O)Nc3cccc(F)c3)CCCCC2)CC1 | -15.2% |
| Cc1ccnc(NC(=O)c2ccc(Cl)c([N+](=O)[O-])c2)c1 | 28.8% |
| CCOC(=O)c1sc(/N=C/C2=C(O)CC(C)(C)CC2=O)c(C(=O)OCC)c1C | -3.8% |
| COC(=O)c1ccc(COC(=O)c2cnccn2)cc1 | -1.35% |
| COc1cccc(CNC(=O)CCC2CCCN(Cc3ccc(OC(F)F)cc3)C2)c1 (stereo not drawn) | 98.5% (active) |
| CCc1ccc(/C=C2\SC(N3CCOCC3)=NC2=O)cc1 | 12.3% |
| CCN(C(=O)CSc1nc2ccccc2n1CC)C1CCS(=O)(=O)C1 (stereo not drawn) | -3.23% |
| CCCS(=O)(=O)N1CCC(CCOc2ccccc2)(C(=O)OCC)CC1 | -1.49% |
| O=C(CN1C(=O)/C(=C\c2ccc(C(F)(F)F)cc2)Sc2ccccc21)NCc1ccco1 | 95.1% (active) |
| CCSc1ccccc1C(=O)Nc1ccc2c(c1)OCO2 | 7.96% |
| O=[N+]([O-])c1ccc2[nH]c3c(c2c1)CCCC3O (stereo not drawn) | -1.72% |
| CCN(c1ccccc1)S(=O)(=O)c1ccc(N)cc1 | -4.44% |
| CCOc1c(CNCc2ccc(C(=O)O)cc2)cccc1OC | -5.92% |
| CCOc1ccc2nc(Cl)c(C3CC(c4ccccc4)=NN3C(=O)c3cccs3)cc2c1 (stereo not drawn) | 66.5% (active) |
